About 7,900 targets were measured; listed, in parts, are those with a hit and a random draw of the rest. About 0.6% of all pairs of compound and target were hits.
Columns and labels:
Assay in all cases: log2 fold change, soluble protein after heating vs DMSO (PISA); higher = thermal stabilisation; K562 cells, 10 uM, 30 min; active = over 0.2 and 3.5 SD of the protein, either way, in both replicates (recomputed)
IRAK-1-4 Inhibitor I = compound: C1COCCN1CCN2C3=CC=CC=C3N=C2NC(=O)C4=CC(=CC=C4)[N+](=O)[O-] [IRAK-1-4 Inhibitor I]
Outline: (§1)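 K562 cells at 2×10^6 cells/mL were treated with 10 μM compound for 30 min. Aliquots were heated for 3 min across 48°C-58°C, pooled, and extracted in PBS with 0.5% NP-40 at 4°C; soluble protein was the supernatant after 21,000xg for 90 min. Soluble protein was quantified by TMTpro 16plex LC-MS/MS with channel sums equalised, and reported as log2 fold change in thermal stability against DMSO controls, with values from duplicates.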

ibrutinib = compound: C=CC(=O)N1CCC[C@@H](n2nc(-c3ccc(Oc4ccccc4)cc3)c3c(N)ncnc32)C1 [ibrutinib]
Outline: as §1

[1] = compound: CC(=O)c1cnc2ccc(-c3cc(Cl)c(O)c(Cl)c3)nc2c1N[C@H]1CC[C@H](CN(C)C)CC1
Outline: as §1

ralimetinib = compound: CC(C)(C)Cn1c(N)nc2ccc(-c3[nH]c(C(C)(C)C)nc3-c3ccc(F)cc3)nc21 [ralimetinib]
Outline: as §1

[2] = compound: CC(C)(O)CC(=O)NCCn1ccc2ncnc(Nc3ccc(Oc4cccc(C(F)(F)F)c4)c(Cl)c3)c21
Outline: as §1

[3] = compound: CC(C)C1=C2N=C(C=C(N2N=C1)NCC3=CC=CC=C3)NCCCCCCN
Outline: as §1

[4] = compound: CC(C)C[C@@H](C=O)NC(=O)[C@H](CC(C)C)NC(=O)[C@H](CC(C)C)NC(=O)OCc1ccccc1
Outline: as §1

pinometostat = compound: CC(C)N(C[C@H]1O[C@@H](n2cnc3c(N)ncnc32)[C@H](O)[C@@H]1O)[C@H]1C[C@@H](CCc2nc3cc(C(C)(C)C)ccc3[nH]2)C1 [pinometostat]
Outline: as §1

[5] = compound: CC1=C(C(CC(=O)N1)C2=CC=C(C=C2)C(F)(F)F)C(=O)NC3=C(C=C4C(=C3)C=NN4)F
Outline: as §1

[6] = compound: CC1=C(C2=C(C=C1)C(=O)C3=CC=CC=C3N2CCCN)C
Outline: as §1

[7] = compound: CC1=C(C=C(C=C1)NC(=O)C2=CC(=CC=C2)C(C)(C)C#N)NC3=CC4=C(C=C3)N=CN(C4=O)C
Outline: as §1

[8] = compound: CC1=C(C=C(C=C1)NC(=O)C2=CC(=CC=C2)N(C)C)NC(=O)C3=CC=C(C=C3)O
Outline: as §1

[9] = compound: CC1=CC=C(C=C1)SC2=C3C=C(SC3=CN=C2)C(=O)N
Outline: as §1

[10] = compound: CC1=NC(=CC=C1)C2=C(N=C(N2)C(C)(C)C)C3=CC4=NC=CN=C4C=C3
Outline: as §1

Nexturastat A = compound: CCCCN(Cc1ccc(C(=O)NO)cc1)C(=O)Nc1ccccc1 [Nexturastat A]
Outline: as §1

vemurafenib = compound: CCCS(=O)(=O)Nc1ccc(F)c(C(=O)c2c[nH]c3ncc(-c4ccc(Cl)cc4)cc23)c1F [vemurafenib]
Outline: as §1

[11] = compound: CCCS(=O)(=O)Nc1ccc(F)c(C(=O)c2c[nH]c3ncc(Cl)cc23)c1F
Outline: as §1

[12] = compound: CCCc1cc(C)[nH]c(=O)c1CNC(=O)c1cc(-c2ccnc(N3CCN(C)CC3)c2)cc2c1cnn2C(C)C
Outline: as §1

givinostat = compound: CCN(CC)Cc1ccc2cc(COC(=O)Nc3ccc(C(=O)NO)cc3)ccc2c1 [givinostat]
Outline: as §1

barasertib = compound: CCN(CCCOc1ccc2c(Nc3cc(CC(=O)Nc4cccc(F)c4)[nH]n3)ncnc2c1)CCOP(=O)(O)O [barasertib]
Outline: as §1

Measured: log2 fold change

DHFR (UniProt P00374)
inactive: IRAK-1-4 Inhibitor I -0.065 | ibrutinib -0.008 | [1] -0.06 | ralimetinib 0.192 | [2] -0.044 | [3] 0.101 | [4] 0.083 | pinometostat 0.255 | [5] -0.114 | [6] 0.2 | [7] -0.069 | [8] 0.003 | [9] -0.086 | [10] -0.074 | Nexturastat A 0.232 | vemurafenib 0.044 | [11] 0.001 | [12] 0.17 | givinostat 0.162 | barasertib 0.068

DHPS (UniProt P49366)
inactive: IRAK-1-4 Inhibitor I 0.011 | ibrutinib -0.004 | [1] 0.02 | ralimetinib -0.04 | [2] -0.043 | [3] 0.047 | [4] -0.012 | pinometostat -0.095 | [5] 0.008 | [6] -0.027 | [7] -0.074 | [8] 0.016 | [9] 0.034 | [10] 0.161 | Nexturastat A -0.079 | vemurafenib 0.067 | [11] 0.008 | [12] -0.015 | givinostat -0.001 | barasertib 0.01

EDEM2 (UniProt Q9BV94)
inactive: IRAK-1-4 Inhibitor I 0.181 | ibrutinib -0.014 | [1] -0.062 | ralimetinib -0.138 | [2] -0.009 | [3] -0.071 | [4] 0.065 | pinometostat -0.001 | [5] 0.009 | [6] 0.022 | [7] -0.064 | [8] -0.001 | [9] -0.084 | [10] -0.204 | Nexturastat A 0.036 | vemurafenib -0.032 | [11] -0.149 | [12] 0.095 | givinostat 0.013 | barasertib 0.21

ERLIN1 (UniProt O75477)
inactive: IRAK-1-4 Inhibitor I -0.073 | ibrutinib -0.06 | [1] 0.105 | ralimetinib 0.054 | [2] -0.018 | [4] -0.007 | pinometostat 0.098 | [5] 0.012 | [6] 0.068 | [7] 0.011 | [8] -0.018 | [9] 0.028 | [10] -0.01 | Nexturastat A 0.031 | vemurafenib -0.02 | [11] 0.014 | [12] 0.065 | givinostat 0.014 | barasertib 0.028
active: [3] -0.269

FAM118B (UniProt Q9BPY3)
Chain of UniProt Q9BPY3 (Q9BPY3 whole entry, looked up): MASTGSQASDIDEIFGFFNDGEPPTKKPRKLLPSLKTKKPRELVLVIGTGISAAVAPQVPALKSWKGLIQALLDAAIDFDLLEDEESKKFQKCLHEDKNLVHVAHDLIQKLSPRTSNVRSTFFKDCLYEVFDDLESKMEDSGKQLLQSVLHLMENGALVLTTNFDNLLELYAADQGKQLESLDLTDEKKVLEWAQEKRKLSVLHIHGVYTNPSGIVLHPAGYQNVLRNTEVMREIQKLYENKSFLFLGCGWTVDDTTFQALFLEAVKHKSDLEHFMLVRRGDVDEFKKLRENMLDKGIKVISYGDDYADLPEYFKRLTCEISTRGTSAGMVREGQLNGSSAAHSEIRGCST
inactive: IRAK-1-4 Inhibitor I 0.039 | ibrutinib 0.073 | [1] -0.118 | ralimetinib 0.051 | [2] -0.199 | [3] -0.145 | [4] 0.065 | pinometostat -0.024 | [5] 0.014 | [6] 0.042 | [7] 0 | [8] 0.03 | [9] 0.037 | [10] 0.055 | Nexturastat A 0.099 | vemurafenib 0.048 | [11] 0.003 | [12] 0.044 | givinostat 0.063 | barasertib 0.093

CTSH (UniProt P09668)
inactive: IRAK-1-4 Inhibitor I 0.009 | ibrutinib 0.034 | [1] 0.005 | ralimetinib 0.104 | [2] 0.005 | [3] -0.142 | [4] -0.016 | pinometostat -0.06 | [5] 0.009 | [6] -0.043 | [7] -0.007 | [8] 0.066 | [9] 0.013 | [10] 0.093 | Nexturastat A -0.047 | vemurafenib 0.023 | [11] -0.034 | [12] 0.157 | givinostat 0.003 | barasertib -0.019

CUEDC2 (UniProt Q9H467)
Chain of UniProt Q9H467 (Q9H467 whole entry, looked up): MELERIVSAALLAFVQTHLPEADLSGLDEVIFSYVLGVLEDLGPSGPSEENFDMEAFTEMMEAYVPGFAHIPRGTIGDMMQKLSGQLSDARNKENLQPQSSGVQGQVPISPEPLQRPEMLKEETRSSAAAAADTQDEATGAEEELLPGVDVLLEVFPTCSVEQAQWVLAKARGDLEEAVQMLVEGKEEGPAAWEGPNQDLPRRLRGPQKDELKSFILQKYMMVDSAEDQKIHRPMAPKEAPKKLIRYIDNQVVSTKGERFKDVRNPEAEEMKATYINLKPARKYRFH
inactive: IRAK-1-4 Inhibitor I 0.035 | ibrutinib -0.011 | [1] 0.003 | ralimetinib -0.026 | [2] -0.056 | [3] -0.003 | [4] 0.198 | pinometostat -0.001 | [5] -0.015 | [6] -0.159 | [7] -0.03 | [8] -0.043 | [9] -0.001 | [10] -0.153 | Nexturastat A -0.019 | vemurafenib 0.009 | [11] 0.032 | [12] -0.01 | givinostat 0.055 | barasertib 0.091

DDX39A (UniProt O00148)
inactive: IRAK-1-4 Inhibitor I -0.034 | ibrutinib 0.099 | [1] -0.224 | ralimetinib 0.003 | [2] -0.142 | [4] 0.042 | pinometostat 0.075 | [5] 0.092 | [6] -0.28 | [7] -0.018 | [8] -0.016 | [9] 0.02 | [10] 0.027 | Nexturastat A 0.015 | vemurafenib 0.004 | [11] 0.017 | [12] 0.074 | givinostat 0.076 | barasertib 0.035
active: [3] -0.327

DNAH11 (UniProt Q96DT5)
Chain of UniProt Q96DT5 (Q96DT5 whole entry, looked up): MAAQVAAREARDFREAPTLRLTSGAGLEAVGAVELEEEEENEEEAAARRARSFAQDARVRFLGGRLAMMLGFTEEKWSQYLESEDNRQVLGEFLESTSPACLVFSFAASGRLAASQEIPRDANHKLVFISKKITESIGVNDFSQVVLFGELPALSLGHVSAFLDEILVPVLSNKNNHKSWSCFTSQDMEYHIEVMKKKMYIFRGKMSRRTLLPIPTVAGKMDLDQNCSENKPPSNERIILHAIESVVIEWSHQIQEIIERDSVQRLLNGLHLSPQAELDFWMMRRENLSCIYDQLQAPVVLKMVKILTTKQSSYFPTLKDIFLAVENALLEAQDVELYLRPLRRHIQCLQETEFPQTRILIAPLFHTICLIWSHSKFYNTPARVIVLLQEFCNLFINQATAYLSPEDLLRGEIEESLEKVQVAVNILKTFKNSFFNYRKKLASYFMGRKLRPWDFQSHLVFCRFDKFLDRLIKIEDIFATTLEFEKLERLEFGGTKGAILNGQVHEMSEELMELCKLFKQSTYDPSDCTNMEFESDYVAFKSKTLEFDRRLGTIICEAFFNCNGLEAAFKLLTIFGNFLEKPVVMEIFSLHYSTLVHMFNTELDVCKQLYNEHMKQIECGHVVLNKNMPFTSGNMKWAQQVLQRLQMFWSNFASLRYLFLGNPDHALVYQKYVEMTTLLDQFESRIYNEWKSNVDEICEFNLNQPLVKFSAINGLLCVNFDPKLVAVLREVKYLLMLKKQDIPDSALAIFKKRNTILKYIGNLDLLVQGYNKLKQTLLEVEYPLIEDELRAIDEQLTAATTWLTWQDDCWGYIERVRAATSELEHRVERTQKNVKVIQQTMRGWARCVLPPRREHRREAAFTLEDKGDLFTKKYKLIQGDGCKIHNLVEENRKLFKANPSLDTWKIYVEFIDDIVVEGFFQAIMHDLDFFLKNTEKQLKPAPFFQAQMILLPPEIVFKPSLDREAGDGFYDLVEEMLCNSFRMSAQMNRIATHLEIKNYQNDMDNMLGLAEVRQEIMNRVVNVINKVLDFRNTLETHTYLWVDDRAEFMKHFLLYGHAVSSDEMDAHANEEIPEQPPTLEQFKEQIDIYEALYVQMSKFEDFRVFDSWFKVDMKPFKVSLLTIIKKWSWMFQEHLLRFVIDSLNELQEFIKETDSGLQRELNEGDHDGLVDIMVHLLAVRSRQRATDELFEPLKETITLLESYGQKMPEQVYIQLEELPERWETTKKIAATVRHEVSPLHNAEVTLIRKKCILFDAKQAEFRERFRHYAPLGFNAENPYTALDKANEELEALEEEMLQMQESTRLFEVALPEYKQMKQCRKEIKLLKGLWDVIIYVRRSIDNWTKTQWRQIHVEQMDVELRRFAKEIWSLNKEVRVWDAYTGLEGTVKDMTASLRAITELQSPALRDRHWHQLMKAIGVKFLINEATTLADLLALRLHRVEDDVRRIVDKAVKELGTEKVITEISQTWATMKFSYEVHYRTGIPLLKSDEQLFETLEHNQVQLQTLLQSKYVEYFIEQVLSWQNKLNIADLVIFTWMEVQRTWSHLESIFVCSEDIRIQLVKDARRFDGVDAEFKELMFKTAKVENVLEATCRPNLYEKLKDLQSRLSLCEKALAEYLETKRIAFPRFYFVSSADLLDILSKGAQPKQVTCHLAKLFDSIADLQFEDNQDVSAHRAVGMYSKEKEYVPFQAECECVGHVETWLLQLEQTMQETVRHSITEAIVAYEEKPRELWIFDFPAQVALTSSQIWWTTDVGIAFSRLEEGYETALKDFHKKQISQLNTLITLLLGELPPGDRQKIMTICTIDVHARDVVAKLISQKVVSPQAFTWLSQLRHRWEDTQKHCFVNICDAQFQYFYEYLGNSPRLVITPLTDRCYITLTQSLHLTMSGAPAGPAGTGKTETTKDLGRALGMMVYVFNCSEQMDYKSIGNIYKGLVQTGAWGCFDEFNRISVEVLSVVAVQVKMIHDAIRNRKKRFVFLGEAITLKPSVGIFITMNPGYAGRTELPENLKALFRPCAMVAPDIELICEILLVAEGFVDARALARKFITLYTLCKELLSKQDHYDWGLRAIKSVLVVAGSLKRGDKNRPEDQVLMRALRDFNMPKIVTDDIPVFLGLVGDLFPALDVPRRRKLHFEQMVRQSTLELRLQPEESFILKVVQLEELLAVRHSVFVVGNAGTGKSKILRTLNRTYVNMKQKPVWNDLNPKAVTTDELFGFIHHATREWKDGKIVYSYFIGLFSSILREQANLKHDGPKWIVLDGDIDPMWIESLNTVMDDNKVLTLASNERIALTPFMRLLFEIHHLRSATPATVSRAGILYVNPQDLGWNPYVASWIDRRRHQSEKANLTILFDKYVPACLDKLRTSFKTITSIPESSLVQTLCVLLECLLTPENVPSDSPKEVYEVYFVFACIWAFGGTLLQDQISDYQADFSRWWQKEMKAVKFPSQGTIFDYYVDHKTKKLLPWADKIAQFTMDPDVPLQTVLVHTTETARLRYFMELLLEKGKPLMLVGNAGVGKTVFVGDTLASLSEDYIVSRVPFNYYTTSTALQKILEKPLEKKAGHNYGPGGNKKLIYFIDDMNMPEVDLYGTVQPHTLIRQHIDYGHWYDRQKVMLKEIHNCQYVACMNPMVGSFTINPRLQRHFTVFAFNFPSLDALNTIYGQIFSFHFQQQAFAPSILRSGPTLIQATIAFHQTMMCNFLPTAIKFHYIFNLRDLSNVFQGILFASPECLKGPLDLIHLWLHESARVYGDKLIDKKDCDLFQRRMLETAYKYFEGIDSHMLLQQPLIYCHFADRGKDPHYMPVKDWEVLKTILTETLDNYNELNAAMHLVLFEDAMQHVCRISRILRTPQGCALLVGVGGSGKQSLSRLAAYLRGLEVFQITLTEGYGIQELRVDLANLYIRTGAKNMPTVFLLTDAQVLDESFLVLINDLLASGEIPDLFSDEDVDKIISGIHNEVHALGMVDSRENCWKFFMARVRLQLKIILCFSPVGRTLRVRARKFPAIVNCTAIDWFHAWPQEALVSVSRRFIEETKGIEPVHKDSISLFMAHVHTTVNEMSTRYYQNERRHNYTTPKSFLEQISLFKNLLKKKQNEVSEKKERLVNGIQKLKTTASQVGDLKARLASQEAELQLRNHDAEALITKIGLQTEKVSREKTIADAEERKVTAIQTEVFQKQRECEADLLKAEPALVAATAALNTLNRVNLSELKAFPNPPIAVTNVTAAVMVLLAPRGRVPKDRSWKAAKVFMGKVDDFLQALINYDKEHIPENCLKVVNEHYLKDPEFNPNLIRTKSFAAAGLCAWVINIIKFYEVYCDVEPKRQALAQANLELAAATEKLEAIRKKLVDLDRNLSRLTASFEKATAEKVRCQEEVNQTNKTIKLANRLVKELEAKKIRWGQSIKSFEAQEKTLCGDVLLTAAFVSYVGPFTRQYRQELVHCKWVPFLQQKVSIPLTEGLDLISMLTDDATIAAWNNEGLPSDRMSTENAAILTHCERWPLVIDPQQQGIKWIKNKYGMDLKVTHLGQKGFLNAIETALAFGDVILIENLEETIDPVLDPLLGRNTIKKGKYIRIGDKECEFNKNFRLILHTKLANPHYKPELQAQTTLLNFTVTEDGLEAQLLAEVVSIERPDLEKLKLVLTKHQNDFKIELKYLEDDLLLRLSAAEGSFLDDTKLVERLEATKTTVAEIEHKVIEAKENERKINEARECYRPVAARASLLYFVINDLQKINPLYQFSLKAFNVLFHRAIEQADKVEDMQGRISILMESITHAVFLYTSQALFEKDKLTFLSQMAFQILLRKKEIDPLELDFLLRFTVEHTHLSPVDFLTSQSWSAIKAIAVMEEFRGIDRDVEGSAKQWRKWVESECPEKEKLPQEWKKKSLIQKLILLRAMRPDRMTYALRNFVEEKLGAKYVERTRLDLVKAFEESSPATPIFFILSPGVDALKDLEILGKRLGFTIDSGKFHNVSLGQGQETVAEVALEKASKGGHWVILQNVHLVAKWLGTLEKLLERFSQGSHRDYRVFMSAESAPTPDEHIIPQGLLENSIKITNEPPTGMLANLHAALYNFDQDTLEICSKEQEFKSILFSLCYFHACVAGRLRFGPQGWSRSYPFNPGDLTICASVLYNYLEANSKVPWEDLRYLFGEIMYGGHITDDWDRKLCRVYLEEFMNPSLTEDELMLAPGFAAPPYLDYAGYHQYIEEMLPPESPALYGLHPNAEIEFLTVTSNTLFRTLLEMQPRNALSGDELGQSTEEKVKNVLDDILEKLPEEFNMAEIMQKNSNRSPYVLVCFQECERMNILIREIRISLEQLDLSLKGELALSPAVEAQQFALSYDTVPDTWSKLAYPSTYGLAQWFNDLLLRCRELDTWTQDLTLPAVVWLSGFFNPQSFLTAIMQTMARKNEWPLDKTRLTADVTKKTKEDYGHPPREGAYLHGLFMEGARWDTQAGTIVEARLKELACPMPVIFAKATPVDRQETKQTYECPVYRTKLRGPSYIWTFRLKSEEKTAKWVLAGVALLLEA
inactive: IRAK-1-4 Inhibitor I 0.038 | ibrutinib 0.103 | [1] 0.126 | ralimetinib -0.285 | [2] 0.047 | [3] -0.001 | [4] 0.041 | pinometostat -0.019 | [5] -0.012 | [6] -0.137 | [7] -0.109 | [8] 0.064 | [9] -0.13 | [10] 0.044 | Nexturastat A -0.007 | vemurafenib 0.199 | [11] -0.15 | [12] 0.17 | givinostat 0.111 | barasertib -0.051

EEF1A1 (UniProt P68104)
inactive: IRAK-1-4 Inhibitor I 0.133 | ibrutinib 0.121 | [1] 0.05 | ralimetinib 0.133 | [2] -0.052 | [3] -0.037 | [4] -0.019 | pinometostat -0.028 | [5] 0.01 | [6] -0.178 | [7] -0.069 | [8] -0.068 | [9] 0 | [10] 0.052 | Nexturastat A 0.086 | vemurafenib 0.031 | [11] 0.022 | [12] 0.089 | givinostat -0.044 | barasertib 0.052

EDC3 (UniProt Q96F86)
active: [1] -0.643
inactive: IRAK-1-4 Inhibitor I -0.029 | ibrutinib -0.082 | ralimetinib 0.013 | [2] -0.117 | [3] -0.223 | [4] 0.019 | pinometostat 0.011 | [5] 0.039 | [6] -0.049 | [7] -0.046 | [8] 0.085 | [9] 0.021 | [10] 0.037 | Nexturastat A 0.088 | vemurafenib 0.046 | [11] 0.008 | [12] 0.1 | givinostat 0.049 | barasertib 0.055

CTSC (UniProt P53634)
inactive: IRAK-1-4 Inhibitor I 0.008 | ibrutinib 0.011 | [1] -0.003 | ralimetinib -0.034 | [2] 0.016 | [3] -0.061 | [4] 0.015 | pinometostat -0.031 | [5] -0.018 | [6] -0.038 | [7] -0.113 | [8] 0.001 | [9] 0.059 | [10] -0.003 | Nexturastat A -0.009 | vemurafenib 0.035 | [11] 0.01 | [12] 0.03 | givinostat 0.017 | barasertib 0.023

EEF1AKNMT (UniProt Q8N6R0)
inactive: IRAK-1-4 Inhibitor I -0.081 | ibrutinib -0.116 | [1] -0.026 | ralimetinib 0.141 | [2] -0.097 | [3] -0.199 | [4] 0.127 | [5] -0.029 | [6] 0.13 | [7] 0.078 | [8] -0.037 | [9] 0.031 | [10] 0.026 | Nexturastat A -0.026 | vemurafenib 0.084 | [11] 0.062 | [12] 0.075 | givinostat 0.04 | barasertib 0.076
active: pinometostat 0.354

CYBA (UniProt P13498)
active: [3] -0.43
inactive: IRAK-1-4 Inhibitor I 0.044 | ibrutinib 0.024 | [1] -0.024 | ralimetinib -0.041 | [2] -0.152 | [4] 0.121 | pinometostat -0.036 | [5] -0.018 | [6] -0.026 | [7] -0.017 | [8] 0.025 | [9] 0.041 | [10] -0.02 | Nexturastat A -0.033 | vemurafenib 0 | [11] 0.008 | [12] -0.028 | givinostat 0.007 | barasertib -0.033

F5 (UniProt P12259)
inactive: IRAK-1-4 Inhibitor I 0.006 | ibrutinib 0.064 | [1] 0.003 | ralimetinib -0.042 | [2] 0.168 | [3] -0.088 | [4] 0.001 | pinometostat -0.016 | [5] -0.017 | [6] -0.129 | [7] 0.056 | [8] 0.036 | [9] -0.027 | [10] 0.011 | Nexturastat A -0.04 | vemurafenib 0.066 | [11] -0.016 | [12] -0.036 | givinostat -0.01 | barasertib 0.034

EXOC2 (UniProt Q96KP1)
active: [3] -0.43
inactive: IRAK-1-4 Inhibitor I -0.092 | ibrutinib -0.018 | [1] -0.048 | ralimetinib 0.08 | [2] -0.052 | [4] 0.027 | pinometostat 0.172 | [5] -0.216 | [6] 0.007 | [7] -0.03 | [8] -0.017 | [9] 0.051 | [10] 0.027 | Nexturastat A 0.058 | vemurafenib 0.041 | [11] 0.062 | [12] 0.037 | givinostat 0.177 | barasertib 0.056

Source: the supplement of paper PMC10849652
